From PubChem BioAssay (NCI) come the findings set out here.

What all share (assay): NCI-60 one-dose screen, 48 h (100 = growth as untreated, 0 = no growth, -100 = all killed)
One experiment deals with EKVX NSCLC. To be noted: 10 µM unless noted.
The test system of a further experiment is SN12C renal. Conditions: 10 µM unless noted.
Another experiment concerns UO-31 renal. To be noted: 10 µM unless noted.
For a further experiment, the system named is TK-10 renal. Conditions: 10 µM unless noted.
Another experiment deals with ACHN renal. Conditions: 10 µM unless noted.
The subject of another experiment is CAKI-1 renal. Conditions: 10 µM unless noted.
Another experiment has as its system A498 renal. To be noted: 10 µM unless noted.
Another experiment has as its system MOLT-4 leukemia. Conditions: 10 µM unless noted.
In the next experiment the test system is SR leukemia. Conditions: 10 µM unless noted.
A further experiment deals with RPMI-8226 leukemia. To be noted: 10 µM unless noted.
The test system of a further experiment is OVCAR-8 ovarian. Conditions: 10 µM unless noted.
The subject of a further experiment is OVCAR-5 ovarian. To be noted: 10 µM unless noted.
A further experiment concerns OVCAR-4 ovarian. To be noted: 10 µM unless noted.
For another experiment, the system named is SK-OV-3 ovarian. Conditions: 10 µM unless noted.
Another experiment relates to IGROV1 ovarian. Conditions: 10 µM unless noted.
For the next experiment, the system named is OVCAR-3 ovarian. Conditions: 10 µM unless noted.
In a further experiment the test system is HS 578T breast. Conditions: 10 µM.
The test system of a further experiment is NCI/ADR-RES ovarian. Conditions: 10 µM unless noted.
Another experiment deals with CCRF-CEM leukemia. To be noted: 10 µM unless noted.

This is part of a sample that, as a whole, favours compounds with a hit. Of some 83,000 tested, about 20% had one in any assay.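 Treatment: one concentration, 48 hours, 96-well format. Scoring: percent growth, with anything below 10 considered active.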 Unmarked numbers belong to inactive results. Active and inactive are the calls of the source.

Regarding `O=C(Nc1cccc([N+](=O)[O-])c1)c1ccc(Cl)c(Cl)c1`, the growth in the experiment with EKVX NSCLC was 66.4%; with SN12C renal it was 67.9%; in the experiment with UO-31 renal it was 95.4%; in the experiment with TK-10 renal it was 49.9%; in the experiment on ACHN renal, 49.8%; in the experiment with CAKI-1 renal it was 86.4%. The growth in the experiment on A498 renal is 79.9%; in the experiment with MOLT-4 leukemia, 85.9%; in the experiment on SR leukemia, 80.7%; in the experiment with RPMI-8226 leukemia, 79.1%; in the experiment on OVCAR-8 ovarian, 43.5%; in the experiment on OVCAR-5 ovarian, 94.2%. Moreover, the growth in the experiment with OVCAR-4 ovarian is 16.7%; in the experiment with SK-OV-3 ovarian it was 53.3%; in the experiment with IGROV1 ovarian, 47%; in the experiment on OVCAR-3 ovarian, 53.8%; with HS 578T breast, 70%; in the experiment with NCI/ADR-RES ovarian it was 79%.

Regarding `C[C@@]1(C(=O)Nc2ccc(F)nc2)CCCN1c1nc(Nc2cc(C3CC3)[nH]n2)c2cccn2n1`, the growth was 46.2% in the experiment with EKVX NSCLC; 34.6% with SN12C renal; 2.07% (active) in the experiment on UO-31 renal; 35.9% with TK-10 renal; 25.7% in the experiment on ACHN renal; -17.7% (active) in the experiment with CAKI-1 renal. The growth in the experiment on A498 renal is -41.7% (active); with CCRF-CEM leukemia, 44%; in the experiment with MOLT-4 leukemia it was 30.3%; with SR leukemia, -0.827% (active); with OVCAR-8 ovarian, 38.6%; in the experiment on OVCAR-5 ovarian, 14.7%. Moreover, the growth with OVCAR-4 ovarian is 0.224% (active); in the experiment with SK-OV-3 ovarian, 18.7%; in the experiment with IGROV1 ovarian, 1.38% (active); in the experiment with OVCAR-3 ovarian, 57.4%; in the experiment on NCI/ADR-RES ovarian, 32%.

Turning to `CCN(CCO)CCCOc1ccc2c(Nc3cc(CC(=O)Nc4cccc(F)c4)[nH]n3)ncnc2c1`, the growth is 51.8% with EKVX NSCLC; 46.9% with SN12C renal; 50.4% in the experiment on UO-31 renal; 31.5% with TK-10 renal; 48.9% in the experiment on ACHN renal; 35.4% in the experiment on CAKI-1 renal. In addition, the growth in the experiment on A498 renal is 47.4%; in the experiment on CCRF-CEM leukemia it was 40.3%; with MOLT-4 leukemia, 36.3%; in the experiment on SR leukemia, 12.3%; in the experiment with OVCAR-8 ovarian, 49.8%; in the experiment on OVCAR-5 ovarian, 20.7%. Moreover, the growth in the experiment on OVCAR-4 ovarian was 48.4%; with SK-OV-3 ovarian, 68.3%; with IGROV1 ovarian, 16.4%; in the experiment on OVCAR-3 ovarian, 44.4%; in the experiment with NCI/ADR-RES ovarian it was 70.7%.

In the case of `CN(C)C/C=C/C(=O)Nc1cc2c(Nc3ccc(F)c(Cl)c3)ncnc2cc1O[C@H]1CCOC1`, the growth is 4.87% (active) in the experiment on EKVX NSCLC; 3.6% (active) in the experiment with SN12C renal; 12.2% with UO-31 renal; -10.4% (active) in the experiment on TK-10 renal; -84.9% (active) with ACHN renal; 5.36% (active) in the experiment on CAKI-1 renal. For the same compound, the growth was 6.13% (active) with CCRF-CEM leukemia; -13.5% (active) in the experiment with MOLT-4 leukemia; -15.8% (active) with SR leukemia; -20.3% (active) in the experiment on RPMI-8226 leukemia; -2.55% (active) in the experiment with OVCAR-8 ovarian; 17% in the experiment with OVCAR-5 ovarian. Also, the growth is 20.1% with OVCAR-4 ovarian, -15.1% (active) in the experiment with SK-OV-3 ovarian, -27.1% (active) in the experiment on IGROV1 ovarian and -14% (active) with OVCAR-3 ovarian.

Turning to `Cn1cc(-c2ccc(F)c(C(F)(F)F)c2)nc1C1CCN(c2ncnc3[nH]ncc23)CC1`, the growth was 88% in the experiment on EKVX NSCLC; 63.7% in the experiment with SN12C renal; 63.8% in the experiment on UO-31 renal; 66.6% in the experiment on TK-10 renal; 73.4% in the experiment on ACHN renal; 62.2% in the experiment with CAKI-1 renal. In addition, the growth in the experiment with A498 renal is 66.5%; with CCRF-CEM leukemia, 72.4%; in the experiment on MOLT-4 leukemia, 65.5%; with SR leukemia, 55.4%; in the experiment on OVCAR-8 ovarian, 47.8%; in the experiment on OVCAR-5 ovarian it was 85.8%. In addition, the growth with OVCAR-4 ovarian is 80.4%; in the experiment on SK-OV-3 ovarian, 55.5%; with IGROV1 ovarian it was 55.2%; in the experiment on OVCAR-3 ovarian it was 89.6%; in the experiment on NCI/ADR-RES ovarian it was 61.2%.

For `O=C(Nc1ccc(Nc2ncnc3sc4c(c23)CCOC4)cc1)Nc1ccc(Cl)c(C(F)(F)F)c1`, the growth in the experiment on EKVX NSCLC is 105%; in the experiment with SN12C renal, 105%; in the experiment with UO-31 renal, 115%; in the experiment with TK-10 renal, 109%; in the experiment on ACHN renal, 86.6%; in the experiment with CAKI-1 renal, 107%. Further, the growth was 89.5% in the experiment with A498 renal; 74.4% in the experiment with MOLT-4 leukemia; 83% with SR leukemia; 80.8% in the experiment on RPMI-8226 leukemia; 109% in the experiment on OVCAR-8 ovarian; 89.2% in the experiment with OVCAR-5 ovarian. Further, the growth was 131% with OVCAR-4 ovarian; 95.3% with SK-OV-3 ovarian; 79.5% in the experiment on IGROV1 ovarian; 87.2% in the experiment with OVCAR-3 ovarian; 94.7% in the experiment with NCI/ADR-RES ovarian.

Turning to `CC[C@H](Nc1ncnc2nc[nH]c12)c1nc2cccc(F)c2c(=O)n1-c1ccccc1`, the growth in the experiment on EKVX NSCLC is 80.1%; in the experiment on SN12C renal, 51.6%; in the experiment with UO-31 renal, 31.3%; in the experiment on TK-10 renal it was 17.4%; with ACHN renal, 41.5%; in the experiment with CAKI-1 renal it was 52.9%. For the same compound, the growth was -14.3% (active) in the experiment with A498 renal; 52.3% in the experiment on CCRF-CEM leukemia; 62.2% in the experiment on MOLT-4 leukemia; 72.8% in the experiment on SR leukemia; 60.6% in the experiment on OVCAR-8 ovarian; 61.8% in the experiment on OVCAR-5 ovarian. In addition, the growth is 95.7% in the experiment with OVCAR-4 ovarian; -4.44% (active) in the experiment on SK-OV-3 ovarian; 8.8% (active) with IGROV1 ovarian; 48.7% with OVCAR-3 ovarian; 83% with NCI/ADR-RES ovarian.

For `Nc1nc(Nc2ccccc2)c(C=Nc2ccccc2)c(=O)[nH]1`, the growth with EKVX NSCLC was 89.1%; in the experiment on SN12C renal, 91%; in the experiment on UO-31 renal, 61%; in the experiment on TK-10 renal, 116%; with ACHN renal it was 83.4%; in the experiment on CAKI-1 renal, 68%. Besides, the growth in the experiment with A498 renal is 86.3%; in the experiment with CCRF-CEM leukemia it was 92.1%; with MOLT-4 leukemia, 81.2%; with OVCAR-8 ovarian it was 85.2%; in the experiment on OVCAR-5 ovarian, 90.7%; with OVCAR-4 ovarian, 94.8%. For the same compound, the growth is 86.3% in the experiment on SK-OV-3 ovarian; 48.5% in the experiment on IGROV1 ovarian; 110% in the experiment on OVCAR-3 ovarian; 87.5% with HS 578T breast; 91.9% in the experiment on NCI/ADR-RES ovarian.

Take `N[C@@H]1CCCN(c2c(/C=C3\SC(=O)NC3=O)cccc2-c2ccccc2)C1`: the growth was 62.6% with EKVX NSCLC; 65% with SN12C renal; 31.9% in the experiment on UO-31 renal; 78.6% with TK-10 renal; 73.2% with ACHN renal; 73.6% with CAKI-1 renal. Moreover, the growth with A498 renal is 75%; in the experiment on CCRF-CEM leukemia it was 55.3%; with MOLT-4 leukemia, 31.1%; in the experiment on SR leukemia, 22.1%; in the experiment with OVCAR-8 ovarian, 61.1%; in the experiment on OVCAR-5 ovarian, 64.4%. Further, the growth is 11.4% in the experiment on OVCAR-4 ovarian; 63.6% with SK-OV-3 ovarian; 66.7% with IGROV1 ovarian; 54.2% with OVCAR-3 ovarian; 88.1% in the experiment with NCI/ADR-RES ovarian.
